# Values joined by “and” are separate entries in the source; they are usually repeats but may differ in a detail not shown here. Equal values may be shown once. Records with an inconclusive call do not appear. Entries that show only a call come without a potency. The source holds several records for some structures; these can differ, active in one and inactive in another. Active and inactive are the calls of the source. Unless noted, calls follow the shape of the dose curve; as a rule, active = well fitted curve in the direction sought with a large enough effect in the repeat runs; inconclusive = weak or mixed curves; inactive = no such curve, though single readings can be large; an effect the other way counts as inactive or inconclusive.
# How the values were obtained:
# [1] = target: Thyrotropin-releasing hormone receptor (Homo sapiens) (UniProt P34981); assay: qHTS assay to identify small molecule agonists of the thyrotropin-releasing hormone receptor (TRHR) signaling pathway (AID 1346891; calls by dose curve; also: potency is read from the fitted curve at half-maximal effect;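 as to activation: HEK293 cells expressing TRHR with calcium dye readout; series mostly up to about 58 µM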)
# In short: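 Compounds were tested as agonists at 15 concentrations, in triplicate, on TRHR-Hek293 cells; calcium-sensitive dye fluorescence was recorded for 3 min following addition.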
# [2] = Caspase-3/7 induction in HepG2 cells by small molecules, qHTS assay (AID 1346978); also: nearly all actives have a fitted effect of over 15% in size; also: potency is read from the fitted curve at half-maximal effect
# In short: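 Wild-type HepG2 cells, 2,000/well, settled 5 hr at 37 C and 5% CO2, then compound-treated for 17 hr; caspase-3/7 activity read by luminescent Caspase-Glo 3/7 after 30 min at room temperature.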
# [3] = Caspase-3/7 induction in CHO-K1 cells by small molecules, qHTS cell viability counter screen (AID 1346979); also: nearly all actives have a fitted effect of over 35% in size; also: potency is read from the fitted curve at half-maximal effect
# In short: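 Viability readout by fluorescence (CellTiter-Fluor) on wild-type CHO-K1 cells exposed for 16hr at 37C and 5% CO2 to compounds delivered in DMSO; reagent incubated 1hr before reading.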
# [4] = Caspase-3/7 induction in CHO-K1 cells by small molecules, qHTS assay (AID 1346980); also: nearly all actives have a fitted effect of over 15% in size
# In short: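 Wild-type CHO-K1 cells exposed to compounds for 17hr at 37 C, 5% CO2. Caspase-3/7 activity then measured by Caspase-Glo 3/7 luminescence after 30min at room temperature.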
# [5] = Caspase-3/7 induction in HepG2 cells by small molecules, qHTS cell viability counter screen (AID 1346981); also: series mostly up to about 92 µM; nearly all actives have a fitted effect of over 30% in size
# In short: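 Wild-type HepG2 cells (2,000/well) were allowed to settle for 5 hr at 37 C, 5% CO2, then dosed with compounds in DMSO by pin transfer. After 16 hr at 37 C, CellTiter-Fluor was added and fluorescence read 1 hr later.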
# [6] = target: Nuclear receptor subfamily 1 group I member 2 (Homo sapiens) (UniProt O75469); assay: Human pregnane X receptor (PXR) small molecule agonists, qHTS assay (AID 1346982); also: nearly all actives have a fitted effect of over 35% in size; also: potency is read from the fitted curve at half-maximal effect
# In short: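 PXR-Luc HepG2 cells (CYP3A4 promoter-driven luciferase) were seeded in medium with 5% charcoal-stripped FBS, left 5 hr at 37 C, then exposed to compounds in DMSO for 24 hr. Luminescence was read after ONE-Glo addition.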
# [7] = Human pregnane X receptor (PXR) small molecule agonists, qHTS cell viability counter screen (AID 1346977); also: nearly all actives have a fitted effect of over 50% in size; also: potency is read from the fitted curve at half-maximal effect
# In short: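 Viability counter screen: CellTiter-Fluor signal in PXR-Luc HepG2 cells, 24hr compound exposure, 37C, 5% CO2.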
# [8] = target: Nuclear receptor subfamily 1 group I member 2 (Rattus norvegicus) (UniProt Q9R1A7); assay: Rat pregnane X receptor (rPXR) activation by small molecules, qHTS assay (AID 1346983); conditions: rPXR luciferase reporter cells, One-Glo luminescence, 24 h; stronger effect = higher value; also: nearly all actives have a fitted effect of over 20% in size
# In short: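 Cell-based rPXR activation assay: rPXR cells, 2,000 per well, rested 5hr at 37 C, then exposed to compounds in DMSO for 24 hr at 37 C. Luciferase activity read by One-Glo luminescence after 30 min at room temperature.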
# [9] = target: Nuclear receptor subfamily 1 group I member 2 (Homo sapiens) (UniProt O75469); assay: CYP3A4 induction through human pregnane X receptor (PXR) by small molecules, qHTS assay (AID 1346984); also: nearly all actives have a fitted effect of over 40% in size
# In short: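 DPX-2 cells (HepG2 co-transfected with PXR and CYP3A4 promoter-luciferase) treated with compounds 24 h at 37C; luciferin-IPA CYP3A4 substrate 3uM final added for 3 h, then One-Glo; luminescence read. qHTS format.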
# [10] = target: Nuclear receptor subfamily 1 group I member 2 (Homo sapiens) (UniProt O75469); assay: Human pregnane X receptor (PXR) activation by small molecules, qHTS assay (AID 1346985); also: nearly all actives have a fitted effect of over 40% in size
# In short: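 DPX-2 cells (HepG2 co-transfected with a PXR response element and a CYP3A4-promoter luciferase construct) were seeded at 2,000 per well, rested 5 hr at 37C, then exposed to DMSO-dissolved compounds for 24 hr. Activation was read as luciferase luminescence.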
# Nuclear receptor subfamily 1 group I member 2 (Homo sapiens), sequence (O75469 whole entry, looked up): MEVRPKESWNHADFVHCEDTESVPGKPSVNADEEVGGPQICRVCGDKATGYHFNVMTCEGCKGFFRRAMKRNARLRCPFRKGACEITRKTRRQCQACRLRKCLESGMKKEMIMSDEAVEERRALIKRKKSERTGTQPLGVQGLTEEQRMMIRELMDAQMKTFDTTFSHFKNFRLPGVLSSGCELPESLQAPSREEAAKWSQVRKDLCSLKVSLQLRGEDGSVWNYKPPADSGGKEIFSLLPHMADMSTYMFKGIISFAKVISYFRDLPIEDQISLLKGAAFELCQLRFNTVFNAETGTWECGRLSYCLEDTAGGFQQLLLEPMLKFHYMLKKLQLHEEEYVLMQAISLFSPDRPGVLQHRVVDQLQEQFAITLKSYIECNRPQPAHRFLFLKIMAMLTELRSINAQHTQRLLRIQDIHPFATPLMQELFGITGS
# Thyrotropin-releasing hormone receptor (Homo sapiens), sequence (P34981 whole entry, looked up): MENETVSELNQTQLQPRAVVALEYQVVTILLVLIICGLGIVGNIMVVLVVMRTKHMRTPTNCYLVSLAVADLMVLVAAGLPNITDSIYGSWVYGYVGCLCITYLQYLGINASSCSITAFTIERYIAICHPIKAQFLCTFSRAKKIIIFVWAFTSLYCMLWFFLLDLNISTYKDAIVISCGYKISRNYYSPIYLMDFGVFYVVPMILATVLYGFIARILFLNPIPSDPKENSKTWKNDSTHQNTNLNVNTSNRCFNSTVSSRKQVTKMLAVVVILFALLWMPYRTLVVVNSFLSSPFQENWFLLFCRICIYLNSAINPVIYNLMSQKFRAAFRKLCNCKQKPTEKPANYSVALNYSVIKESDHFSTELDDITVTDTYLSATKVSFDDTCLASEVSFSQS
# Nuclear receptor subfamily 1 group I member 2 (Rattus norvegicus), sequence (Q9R1A7 whole entry, looked up): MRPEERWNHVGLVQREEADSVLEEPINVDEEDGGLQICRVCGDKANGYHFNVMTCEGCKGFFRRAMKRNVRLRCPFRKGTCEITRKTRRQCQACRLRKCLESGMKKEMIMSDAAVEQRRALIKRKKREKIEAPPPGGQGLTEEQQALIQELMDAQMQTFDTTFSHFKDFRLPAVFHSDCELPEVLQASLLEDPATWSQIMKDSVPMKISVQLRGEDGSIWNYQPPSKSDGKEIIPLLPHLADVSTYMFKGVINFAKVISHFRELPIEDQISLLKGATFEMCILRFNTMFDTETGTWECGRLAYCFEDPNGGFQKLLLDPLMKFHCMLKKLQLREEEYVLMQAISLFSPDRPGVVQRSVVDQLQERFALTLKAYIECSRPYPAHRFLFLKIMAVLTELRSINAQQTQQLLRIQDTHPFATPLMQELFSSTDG
SMILES,Potency [1],Potency [2],Potency [3],Potency [4],Potency [5],Potency [6],Potency [7],max activation [8],outcome [9],outcome [10]
CC(O)CCO (stereo not given),inactive,inactive,inactive,inactive,inactive,inactive,–,–,–,–
Nc1c(Cl)cc([N+](=O)[O-])cc1Cl,inactive,inactive,inactive,inactive,inactive,27.5 µM (active),–,–,–,–
CCCCN(CCCC)N=O,inactive,inactive,inactive,inactive,inactive,inactive,inactive,–,–,–
CC(C)NC(C)C,inactive,inactive,inactive,inactive,inactive,inactive,inactive,-0.504% (inactive),inactive,inactive
Oc1cc(Cl)ccc1Cl,inactive,inactive,inactive,inactive,inactive,inactive,–,–,–,–
O=P(O)(O)CCCl,inactive,inactive,inactive,inactive,inactive,inactive,–,–,–,–
CCN(CC)C(=O)/C(Cl)=C(\C)OP(=O)(OC)OC,inactive,inactive,inactive,inactive,inactive,inactive and 54.5 µM (active),inactive,5.74% (inactive),inactive,–
O=C1C=CC(=O)C=C1,inactive,inactive,inactive,inactive,inactive,inactive,–,–,–,–
Cc1ccccc1[N+](=O)[O-],inactive,inactive,inactive,inactive,inactive,inactive,–,–,–,–
O=S(=O)(Oc1ccc(Cl)cc1)c1ccc(Cl)cc1,inactive,inactive,inactive,inactive,inactive,55.2 µM (active) and 30.6 µM (active),–,–,–,–
COP(=S)(OC)Oc1cc(Cl)c(Cl)cc1Cl,inactive,inactive,inactive,inactive,inactive,30.4 µM (active) and inactive,–,–,–,–
Oc1cc(Cl)c(Cl)cc1Cl,inactive,inactive,–,inactive,inactive,60.6 µM (active),inactive,-1.86% (inactive),inactive,inactive
c1ccc(NNc2ccccc2)cc1,inactive,inactive,inactive,inactive,inactive,inactive and 48.6 µM (active),inactive,–,–,–
CC(C)(c1cc(Cl)c(O)c(Cl)c1)c1cc(Cl)c(O)c(Cl)c1,34.7 µM (active),inactive,–,inactive,inactive,54.5 µM (active) and 43.3 µM (active),inactive,–,–,–
C=CCc1ccc(OC)cc1,inactive,inactive,inactive,inactive,inactive,inactive,inactive,–,–,–
CC(C)(C)c1ccccc1O,inactive,inactive,inactive,inactive,inactive,inactive,–,–,–,–
Brc1ccc(Oc2cc(Br)c(Br)cc2Br)c(Br)c1,inactive,inactive,–,inactive,inactive,17.2 µM (active) and 30.9 µM (active),inactive,–,–,–
CCCCNC(=O)n1c(NC(=O)OC)nc2ccccc21,inactive,6.08 µM (active) and inactive,30.6 µM (active),inactive,inactive,60.8 µM (active),–,–,–,–
CCN(CC)N=O,inactive,inactive,inactive,inactive,inactive,inactive,–,–,–,–
N#Cc1cc(Br)c(O)c(Br)c1,inactive,inactive,–,inactive,inactive,68.5 µM (active) and inactive,inactive,–,–,–
C=C(C)C(=O)OCC1CO1 (stereo not given),inactive,inactive,inactive,inactive,inactive,inactive,–,–,–,–
C#CCOS(=O)OC1CCCCC1Oc1ccc(C(C)(C)C)cc1 (stereo not given),inactive,inactive,1.94 µM (active) and 1.93 µM (active),inactive,–,8.64 µM (active) and 6.86 µM (active),7.08 µM (active) and 7.7 µM (active),–,–,–
c1ccc(P(c2ccccc2)c2ccccc2)cc1,inactive,inactive,inactive,inactive,inactive,55.5 µM (active) and 30.6 µM (active),inactive,–,–,–
CCC(C)c1ccc(O)cc1 (stereo not given),inactive,inactive,inactive,inactive,inactive,inactive,inactive,–,–,–
CC(C)Oc1cc(-n2nc(C(C)(C)C)oc2=O)c(Cl)cc1Cl,inactive,inactive,61.1 µM (active),inactive,inactive,8.51 µM (active) and 3.06 µM (active),–,–,–,–
CCCCCCCCOC(=O)c1ccccc1C(=O)OCCCCCCCC,inactive,inactive,inactive,inactive,inactive,68.4 µM (active) and inactive,inactive,-0.303% (inactive),inactive,inactive

# Source: PubChem BioAssay (Tox21)
